Several values for one entry are separate records, joined by “and”; a condition that tells them apart may be missing. Equal entries are not always repeated. Results filed as inconclusive are left out. Activity calls are given as the source filed them. Unless noted, the call rests on the fitted dose curve; in most records, active means well fitted curve in the direction sought with a large enough effect; inconclusive means small, poorly fitted or top-dose-only effect, or another doubt; inactive means no such curve, though single readings can be large; an effect the other way counts as inactive or inconclusive.
Assays:
[1] = biological target: Cellular tumor antigen p53 (Homo sapiens) (UniProt P04637); assay: Primary qHTS for small molecule compounds that upregulate eGFP-tagged delta133p53alpha (in N-terminal) cells. (AID 2060322); conditions: NCI-H358 eGFP-delta133p53alpha fluorescence, 24 h; activation: active compounds read high;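 further: cells pre-induced with doxycycline then dosed without doxycycline; series mostly up to about 56 µM; 0% = DMSO vehicle and 100% = reference activator; nearly all actives have a fitted effect of over 75% in size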
Chain of Cellular tumor antigen p53 (Homo sapiens) (P04637 whole entry, looked up): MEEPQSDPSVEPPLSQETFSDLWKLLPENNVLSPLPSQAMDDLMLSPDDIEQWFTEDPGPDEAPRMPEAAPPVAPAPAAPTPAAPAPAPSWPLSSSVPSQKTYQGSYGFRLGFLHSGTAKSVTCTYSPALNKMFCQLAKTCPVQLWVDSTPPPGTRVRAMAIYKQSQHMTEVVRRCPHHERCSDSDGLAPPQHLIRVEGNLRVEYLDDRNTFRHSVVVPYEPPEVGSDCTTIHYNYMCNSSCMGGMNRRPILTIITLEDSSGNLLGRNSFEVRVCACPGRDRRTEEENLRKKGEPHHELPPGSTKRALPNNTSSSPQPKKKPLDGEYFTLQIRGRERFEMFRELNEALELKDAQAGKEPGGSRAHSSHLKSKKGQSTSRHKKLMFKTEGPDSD
Summary of the method: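 NCI-H358 cells pre-induced 24 h with 10 ng/ml doxycycline for eGFP-delta133p53alpha, plated dox-free and exposed 24 h at 37C to titrated compounds. Fixed, Hoechst-stained; gated GFP peak intensity by laser scanning cytometry, normalized to DMSO (0%) and 57.5 uM 5-azacytidine (100%).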

[2] = biological target: Cellular tumor antigen p53 (Homo sapiens) (UniProt P04637); assay: Primary qHTS for small molecule compounds that upregulate eGFP-tagged delta133p53alpha (in C-terminal) cells. (AID 2060324); further: potency means the concentration at half of the fitted maximal effect
Summary of the method: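 Readout: filtered GFP peak intensity of gated cells (laser scanning cytometer), normalized plate-wise to intraplate controls, DMSO wells = 0% activity. Cells: NCI-H358 D133p53a-eGFP, dox 100 ng/ml 24 h beforehand, then compound 24 h, 37 °C.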

[3] = biological target: Aldehyde dehydrogenase, mitochondrial (Homo sapiens) (UniProt P05091); assay: qHTS for Inhibitors of the Aldehyde Dehydrogenase Family (ALDH2) Validation screens (AID 2061302; active means well fitted inhibition curve with a large enough effect; title and protocol of this record describe different tests;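 further: plate controls were DMSO vehicle for no effect and maximal DPI positive control response for full effect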)
[4] = biological target: Retinaldehyde dehydrogenase 3 (Homo sapiens) (UniProt P47895); assay: qHTS for Inhibitors of the Aldehyde Dehydrogenase Family (ALDH1A3) Validation screen (AID 2061312); further: on the % scale 0 is the no-effect control and ±100 the full control effect; nearly all actives have a fitted effect of over 45% in size
[5] = BET inhibitor-based combinations targeting novel dependencies in MECOM-rearranged (r) AML: SET-2 cell line (AID 2202231); conditions: SET-2 AML cells viability, CellTiter-Glo luminescence, 48 h; viability: active compounds read low, concentration not given here; further: nearly all actives have a fitted effect of over 35% in size; further: potency means the concentration at half of the fitted maximal effect;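 on viability: plate controls were DMSO treated cells for no effect and wells without cells for full effect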
Summary of the method: (§1)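 Luminescent ATP readout (CellTiter-Glo) after 48 hr drug exposure gives viability. Curves span 11 concentrations and are normalized to DMSO and empty wells. Activity is reported as area under the curve and its Z-transform within each cell line.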

[6] = BET inhibitor-based combinations targeting novel dependencies in MECOM-rearranged (r) AML: OCI-AML3 cell line (AID 2202232); conditions: Potency: OCI-AML3 viability;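 further: series mostly up to about 46 µM; plate controls were DMSO vehicle wells for no effect and wells without cells for full effect; nearly all actives have a fitted effect of over 35% in size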
Summary of the method: as §1

[7] = BET inhibitor-based combinations targeting novel dependencies in MECOM-rearranged (r) AML: HNT-34 cell line (AID 2202234); further: nearly all actives have a fitted effect of over 35% in size; further: potency means the concentration at half of the fitted maximal effect
Summary of the method: (§2)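 Luminescent ATP readout (CellTiter-Glo, 15 min at room temperature) after 48 hr drug exposure gave viability. Dose-response curves, normalized to DMSO and empty-well controls, were summarized as area under the curve and its mean-centred Z-score.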

[8] = BET inhibitor-based combinations targeting novel dependencies in MECOM-rearranged (r) AML: UCSD-AML1 cell line (AID 2202235);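 further: series mostly up to about 46 µM; plate controls were DMSO vehicle wells for no effect and blank wells for full effect; nearly all actives have a fitted effect of over 40% in size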
Summary of the method: as §2

[9] = BET inhibitor-based combinations targeting novel dependencies in MECOM-rearranged (r) AML: AML-194 cell line (AID 2202237;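 further: plate controls were vehicle wells for no effect and wells without cells for full effect; nearly all actives have a fitted effect of over 40% in size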)
Summary of the method: as §1

[10] = BET inhibitor-based combinations targeting novel dependencies in MECOM-rearranged (r) AML: MV-4-11 cell line (AID 2202233); further: nearly all actives have a fitted effect of over 45% in size; further: potency means the concentration at half of the fitted maximal effect
Summary of the method: as §2

[11] = BET inhibitor-based combinations targeting novel dependencies in MECOM-rearranged (r) AML: AML-191 cell line (AID 2202236; further: nearly all actives have a fitted effect of over 35% in size; further: potency means the concentration at half of the fitted maximal effect)
Summary of the method: as §1

CNC[C@H](O)c1cccc(O)c1
inactive: activation [1] -9.21% and 8.41% and -4.95% | Potency [2] | Potency [3] | Potency [4] | viability [5] 112% | Potency [6] | Potency [7] | Potency [8] | Potency [9]

c1ccc([C@H]2CN3CCSC3=N2)cc1
inactive: activation [1] 15.3% and -0.374% | Potency [2] | Potency [3] | Potency [4] | viability [5] 112% | Potency [10] | Potency [7] | Potency [8] | Potency [11] | Potency [9]

CN(CCOc1ccc(NS(C)(=O)=O)cc1)CCc1ccc(NS(C)(=O)=O)cc1
inactive: activation [1] -5.08% and 6.34% and 4.63% | Potency [2] | Potency [3] | Potency [4] | viability [5] 110% | Potency [10] | Potency [7] | Potency [8] | Potency [11] | Potency [9]

O=c1c(-c2ccc(O)cc2)coc2cc(O)cc(O)c12
inactive: activation [1] -2.22% and -24.3% and -49.4% | Potency [2] | Potency [3] | Potency [4]
active: Potency [5] 42.8 µM | Potency [10] 34 µM | Potency [7] 21.5 µM | Potency [11] 42.8 µM

Cc1cc(C)c(/C=C2\C(=O)Nc3ccccc32)[nH]1
inactive: activation [1] -35.1% | Potency [3] | Potency [4] | viability [5] 96.4% | Potency [8] | Potency [9]
active: Potency [2] 30.1 µM | Potency [7] 0.296 µM | Potency [11] 11.8 µM

CC/C(=C(\c1ccccc1)c1ccc(OCCN(C)C)cc1)c1ccccc1
inactive: activation [1] -17.6% and -12.3% and -27% | Potency [2] | Potency [3] | Potency [4]
active: Potency [5] 12.1 µM | Potency [10] 15.2 µM | Potency [7] 15.2 µM

Source: PubChem BioAssay (NCATS)
